# Assay results reported in PubChem BioAssay.
# Inconclusive results are not listed. Active and inactive are the calls of the source.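 The calls were made as follows, unless noted: active = viability loss from added drug above about 55%, and viability with drug at most 40%, in both replicates (limit read from the data, passing the limit was not always enough); inconclusive = both conditions met in only one replicate; inactive = neither replicate meets both conditions.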
# How the values were obtained:
# [1] = reducers of endogenous Her2 protein level, primary screen, SKBR3 breast tumor cells, AlphaScreen, ATP viability (AID 461;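 active = Her2 level under about 52% in both replicate screens, with viability over 70% of control, limit read from the data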;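 as to Her2 level: lower value means less Her2 protein in the cells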;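 as to viability: percent of carrier control wells set as 100% viability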); conditions: 18-24 h, measured here: SKBR3 viability, ATP luminescence, at 10 µM
# [2] = target: Receptor tyrosine-protein kinase erbB-2 (Homo sapiens) (UniProt P04626); assay: as above; conditions: 18-24 h, at 10 µM, stronger effect = lower value
# Sequence of Receptor tyrosine-protein kinase erbB-2 (Homo sapiens) (P04626 whole entry, looked up): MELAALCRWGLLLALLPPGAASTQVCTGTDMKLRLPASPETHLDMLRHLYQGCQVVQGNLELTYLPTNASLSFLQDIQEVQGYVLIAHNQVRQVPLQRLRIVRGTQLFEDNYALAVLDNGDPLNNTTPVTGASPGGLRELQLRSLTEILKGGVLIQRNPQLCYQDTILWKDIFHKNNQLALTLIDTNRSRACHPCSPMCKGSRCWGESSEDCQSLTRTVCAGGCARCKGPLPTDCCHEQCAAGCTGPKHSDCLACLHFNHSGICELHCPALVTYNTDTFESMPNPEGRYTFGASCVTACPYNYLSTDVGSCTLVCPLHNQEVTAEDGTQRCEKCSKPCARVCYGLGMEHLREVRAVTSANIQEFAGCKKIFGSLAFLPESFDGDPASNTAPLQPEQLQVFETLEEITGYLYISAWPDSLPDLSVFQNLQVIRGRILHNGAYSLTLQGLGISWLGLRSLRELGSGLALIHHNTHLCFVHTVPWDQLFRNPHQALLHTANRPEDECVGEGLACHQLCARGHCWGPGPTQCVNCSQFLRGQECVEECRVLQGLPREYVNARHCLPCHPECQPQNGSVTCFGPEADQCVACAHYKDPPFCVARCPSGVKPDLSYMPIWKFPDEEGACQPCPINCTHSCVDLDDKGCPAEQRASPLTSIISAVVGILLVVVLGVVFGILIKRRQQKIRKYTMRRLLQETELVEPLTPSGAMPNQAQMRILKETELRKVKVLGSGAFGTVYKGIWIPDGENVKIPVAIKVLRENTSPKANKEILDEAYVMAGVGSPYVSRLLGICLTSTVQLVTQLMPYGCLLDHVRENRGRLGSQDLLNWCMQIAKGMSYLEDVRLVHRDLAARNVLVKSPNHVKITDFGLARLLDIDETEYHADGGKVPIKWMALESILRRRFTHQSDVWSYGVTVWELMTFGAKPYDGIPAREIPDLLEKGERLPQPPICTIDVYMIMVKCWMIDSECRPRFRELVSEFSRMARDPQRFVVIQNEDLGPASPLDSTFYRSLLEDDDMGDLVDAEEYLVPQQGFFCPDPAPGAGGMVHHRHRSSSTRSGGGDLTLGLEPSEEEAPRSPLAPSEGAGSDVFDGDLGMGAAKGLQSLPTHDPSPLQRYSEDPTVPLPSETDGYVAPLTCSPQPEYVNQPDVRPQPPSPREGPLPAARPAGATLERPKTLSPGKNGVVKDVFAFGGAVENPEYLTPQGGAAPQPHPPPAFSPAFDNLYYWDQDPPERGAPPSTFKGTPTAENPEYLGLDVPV
# [3] = SK-BR-3 cell growth inhibitors, pilot screen, 24 h, human (AID 572;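 active = viability at or below 10% of carrier control in both of two separate runs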;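 also: compound exposure lasted between 18 and 24 h rather than exactly 24 h; 100% = carrier-treated control wells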); conditions: SK-BR-3 viability, CellTiter-Glo luminescence, at 10 µM, stronger effect = lower value
# [4] = HUVEC growth inhibition – cell-based, human, primary screen (AID 575;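 active = viability at or below 30% in both replicate assays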;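 also: 100% = median of untreated cell wells with 0.1% DMSO on each plate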); conditions: HUVEC proliferation, CellTiter-Glo luminescence, 72 h; at 10 µM; stronger effect = lower value
# [5] = growth inhibitors of H69AR lung tumor, primary screen, human, duplicate replicates (AID 580;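 active = viability at or under a set limit in both replicates, limit being median viability minus 3 SD, cut at about 48% in these data, passing the limit was not always enough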;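 also: 100% = mean luminescence of untreated wells and 0% = no signal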); conditions: H69AR lung tumor cells viability, ATP luminescence, 72 h; at 10 µM; stronger effect = lower value
# [6] = reversal of MRP1-mediated doxorubicin resistance, pilot screen, H69AR cells, doxorubicin co-treatment (AID 601); conditions: CellTiter-Glo, 72 h, at 10 µM; for differential viability (reversal): stronger effect = higher value
# [7] = 384-well plate pilot, post-Golgi transport modulator project, inhibition of yeast transport mutant growth (AID 636; in the data active = inhibition above about 31%); conditions: absorbance 615 nm, about 18 h, stronger effect = higher value
# [8] = growth suppression of yeast trafficking mutant, preliminary HTS, modulators of trafficking downstream of Golgi apparatus project, 1536-format plate, OD 615 nm (AID 637; in the data active = inhibition above about 30%); conditions: yeast transport mutant growth, absorbance 615 nm, 18 h; stronger effect = higher value
# [9] = OD615 S. cerevisiae growth inhibition, permissive medium, pilot counter-assay, permissive growth control for S. cerevisiae lifespan shortening project (AID 705;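 active = growth inhibition above 25% in both replicates, a cutoff set 3 SD above the mean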); conditions: OD615, 24 h, at 10 µM, stronger effect = higher value
# [10] = Restrictive medium S. cerevisiae growth inhibition, OD615, pilot screen of yeast lifespan reduction project, restrictive growth control (AID 706;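 active = growth inhibition above a set limit, 3 SD over mean compound inhibition, in both replicates, cut at about 43% in these data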;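 also: modified DeaD lifespan yeast strain shifted to restrictive glucose medium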); conditions: OD615, 48 h, at 10 µM, stronger effect = higher value
# [11] = viability gain of MRP-1-high H69AR cells under doxorubicin, pilot screen, MRP-1 activator project, CellTiter-Glo, duplicate (AID 807;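 active = viability increase at or above a cutoff of the median across tested compounds plus 3 SD, cut at about 8.5% in these data, passing the limit was not always enough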;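 also: compound pretreatment 18-22 h then 72 h combined with doxorubicin; 0% = doxorubicin alone and 100% = vehicle without doxorubicin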); conditions: H69AR viability with doxorubicin, CellTiter-Glo luminescence; at 10 µM; stronger effect = higher value
# [12] = growth suppression of beta-catenin knockout HCT116, pilot screen, human colon tumor cells (AID 823;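 active = cell viability at or below a set limit in both duplicate runs, the limit being the all-compound median minus 4 SD, cut at about 23% in these data, passing the limit was not always enough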;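 also: 0% = wells killed by 20 µM Hyamine and 100% = untreated DMSO cell wells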); conditions: CellTiter-Glo, 60 h, at 10 µM, stronger effect = lower value
# [13] = growth suppression of PTEN-deleted HCT116, pilot screen, cell-based, HCT116 clonal line, CellTiter-Glo (AID 824;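 active = viability at or below 27.92% in each of two runs, the all-compound median minus 4 SD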;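 also: 0% = 20 µM Hyamine control and 100% = vehicle cell control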); conditions: 60 h, at 10 µM, stronger effect = lower value
# [14] = inhibitors of the yeast RAM network, pilot screen, dse1pr::URA3 reporter, 5-FOA selection (AID 869;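 active = inhibition over a set limit, the all-compound mean plus 3 SD, in both replicate runs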;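 also: 0% = DMSO wells with no growth and 100% = 10 µM 1-NA-PP1 with full growth; RAM network block rescues cells from 5-FOA so hits raise OD615 growth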); conditions: S. cerevisiae dse1pr::URA3 5-FOA growth, OD615, 2 d; at 10 µM; stronger effect = higher value; strain carries analog-sensitive mutant Cbk1 kinase
# [15] = RAM signaling pathway blockade in yeast – S. cerevisiae, Pdr1DBD-CYC8 efflux-inhibited sensitized strain, primary screen (AID 1298;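 active = RAM network inhibition above 8.4% in each of two replicates, 3 SD over the compound average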;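 also: 0% = DMSO untreated cells without growth and 100% = 10 µM 1-NA-PP1 full growth; higher means more yeast growth rescued from 5-FOA killing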); conditions: S. cerevisiae cbk1-as DSE1-URA3 strain, 5-FOA growth OD615, 2 d; at 50 µM; stronger effect = higher value
# [16] = H69AR cells + 2 uM doxorubicin, measured here: viability with 2 uM doxorubicin, stronger effect = lower value
# [17] = H69AR cells, compound alone cytotoxicity
Structure (SMILES),viability [1] [%],Her2 level [2],viability [3],viability [4],viability [5],differential viability (reversal) ([6]; H69AR cells + 2 uM doxorubicin),"viability [6, 16] [%]","viability [6, 17] [%]",inhibition [7],inhibition [8],growth inhibition [9],growth inhibition [10],viability increase [11],viability [12],viability [13],inhibition [14],RAM network inhibition [15]
CC(C)(C)SCCNC(=O)CSc1ccccc1,102,80% (inactive),102% (inactive),93.3% (inactive),101% (inactive),9.85% (inactive),91,101,-6.22% (inactive),1.9% (inactive),-0.57% (inactive),9.05% (inactive),-0.61% (inactive),107% (inactive),98.3% (inactive),0.055% (inactive),4.54% (inactive)
COCCCNC(=O)Cn1cc2c(n1)CCC(C)C2 (stereo not given),112,100% (inactive),112% (inactive),90.5% (inactive),90.1% (inactive),-1.69% (inactive),91.8,90.1,0% (inactive),0.17% (inactive),-1.62% (inactive),5.27% (inactive),0.05% (inactive),104% (inactive),102% (inactive),1.82% (inactive),-0.72% (inactive)
Nc1[nH]nc2nc(N3CCCC3)nc(-c3ccccc3)c12,113,97.5% (inactive),113% (inactive),92% (inactive),95.6% (inactive),7% (inactive),88.6,95.6,-6.27% (inactive),2.1% (inactive),-6.15% (inactive),-9.01% (inactive),-4.09% (inactive),99% (inactive),90.9% (inactive),0.285% (inactive),-0.16% (inactive)
CCOc1ccccc1C1C(C(=O)Nc2ccc(OC)cc2)=C(C)Nc2nc(CCCO)nn21 (stereo not given),87.5,89.5% (inactive),87.5% (inactive),84.4% (inactive),91.3% (inactive),8.7% (inactive),82.6,91.3,-0.4% (inactive),-2.17% (inactive),-9.82% (inactive),-7.01% (inactive),-0.17% (inactive),109% (inactive),98.7% (inactive),0.865% (inactive),1.36% (inactive)
O=C(O)CC(NC(=O)c1ccccc1NC(=O)c1ccccc1)C(=O)O (stereo not given),86.5,154% (inactive),86.5% (inactive),93.5% (inactive),97.2% (inactive),6.64% (inactive),90.5,97.2,3.97% (inactive),35.3% (active),-0.82% (inactive),-3.04% (inactive),-0.74% (inactive),108% (inactive),96.5% (inactive),0.785% (inactive),0.47% (inactive)
COc1cccc2cc(C(=O)OC3CCN(C)CC3)c(=O)oc12,96,103% (inactive),96% (inactive),94.7% (inactive),105% (inactive),18.2% (inactive),86.5,105,-3.08% (inactive),0.67% (inactive),-7.33% (inactive),-8.68% (inactive),-3.68% (inactive),104% (inactive),107% (inactive),-0.245% (inactive),2.9% (inactive)
O=C1NC2(Nc3ccccc31)C(=O)Nc1ccccc12 (stereo not given),99,83% (inactive),99% (inactive),86.8% (inactive),156% (inactive),58.3% (inactive),97.3,156,-4.86% (inactive),-3.44% (inactive),0.15% (inactive),-6.17% (inactive),-3.77% (inactive),98.8% (inactive),85.2% (inactive),1.85% (inactive),2.35% (inactive)
O=C1C2C3C=CC(C3)C2C(=O)N1c1cccc(N2C(=O)C3C4C=CC(C4)C3C2=O)n1 (stereo not given),91,100% (inactive),91% (inactive),109% (inactive),93.4% (inactive),-4.17% (inactive),97.6,93.4,-4.73% (inactive),4.75% (inactive),-12% (inactive),-11.8% (inactive),-0.89% (inactive),104% (inactive),104% (inactive),3.84% (inactive),5.46% (inactive)
CC1=C(C(=O)OC2CCCC2)C(c2ccc(C)o2)C2=C(CC(c3cccs3)CC2=O)N1 (stereo not given),148,108% (inactive),148% (inactive),75.1% (inactive),74.8% (inactive),13.3% (inactive),61.5,74.8,-1.17% (inactive),-11% (inactive),-3.79% (inactive),-19.9% (inactive),-4.36% (inactive),46.3% (inactive),58.9% (inactive),1.68% (inactive),2.7% (inactive)
COc1ccccc1S(=O)(=O)Cc1ccc(C(=O)N2CCOCC2)o1,113,98.5% (inactive),113% (inactive),105% (inactive),87.6% (inactive),-5.08% (inactive),92.7,87.6,-2.13% (inactive),3.5% (inactive),1.17% (inactive),-2.13% (inactive),-2.08% (inactive),106% (inactive),97.9% (inactive),1.65% (inactive),0.78% (inactive)
